# Measurements as given in the supplement of paper PMC6897291.
# Legend:
# [1] = test system: U-2932; assay: growth inhibition by drug alone (1 - RLU/untreated control) (fraction); higher = stronger inhibition; settings: 177Lu-lilotomab satetraxetan 0 ug/ml
# Procedure, shortened: (§1)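 RIVA or U-2932 cells, untreated or pretreated 18 h with a radiolabelled anti-CD37 antibody conjugate (~600 MBq/mg; 0.5 µg/ml RIVA, 1 µg/ml U-2932), were washed and seeded at 3,000 cells/well on plates pre-printed with the Selleck Cambridge Cancer Compound library. Doses were 10/100 nM (RIVA) or 10/1,000 nM (U-2932). RealTime-Glo luminescence was read daily from day 3 after 1 h at 37°C. Growth inhibition is 1 − RLU/mean of 48 untreated no-drug wells per plate.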
# [2] = test system: RIVA; assay: as above; settings: 177Lu-lilotomab satetraxetan 0 ug/ml
# Procedure, shortened: as §1
# [3] = test system: U-2932; assay: growth inhibition by drug plus 177Lu-lilotomab satetraxetan (1 - RLU/untreated control) (fraction); higher = stronger inhibition; settings: 177Lu-lilotomab satetraxetan 1 ug/ml
# Procedure, shortened: as §1
# [4] = test system: RIVA; assay: as above; settings: 177Lu-lilotomab satetraxetan 0.5 ug/ml
# Procedure, shortened: as §1
Compound,"growth inhibition by drug alone ([1]; 10 nM, time (day): 3)","growth inhibition by drug alone ([1]; 10 nM, time (day): 4)","growth inhibition by drug alone ([1]; 10 nM, time (day): 5)","growth inhibition by drug alone ([1]; 10 nM, time (day): 6)","growth inhibition by drug alone ([1]; 1000 nM, time (day): 3)","growth inhibition by drug alone ([1]; 1000 nM, time (day): 4)","growth inhibition by drug alone ([1]; 1000 nM, time (day): 5)","growth inhibition by drug alone ([1]; 1000 nM, time (day): 6)","growth inhibition by drug alone ([2]; 10 nM, time (day): 3)","growth inhibition by drug alone ([2]; 10 nM, time (day): 4)","growth inhibition by drug alone ([2]; 10 nM, time (day): 5)","growth inhibition by drug alone ([2]; 10 nM, time (day): 6)","growth inhibition by drug alone ([2]; 100 nM, time (day): 3)","growth inhibition by drug alone ([2]; 100 nM, time (day): 4)","growth inhibition by drug alone ([2]; 100 nM, time (day): 5)","growth inhibition by drug alone ([2]; 100 nM, time (day): 6)","growth inhibition by drug plus 177Lu-lilotomab satetraxetan ([3]; 10 nM, time (day): 3)","growth inhibition by drug plus 177Lu-lilotomab satetraxetan ([3]; 10 nM, time (day): 4)","growth inhibition by drug plus 177Lu-lilotomab satetraxetan ([3]; 10 nM, time (day): 5)","growth inhibition by drug plus 177Lu-lilotomab satetraxetan ([3]; 10 nM, time (day): 6)","growth inhibition by drug plus 177Lu-lilotomab satetraxetan ([3]; 1000 nM, time (day): 3)","growth inhibition by drug plus 177Lu-lilotomab satetraxetan ([3]; 1000 nM, time (day): 4)","growth inhibition by drug plus 177Lu-lilotomab satetraxetan ([3]; 1000 nM, time (day): 5)","growth inhibition by drug plus 177Lu-lilotomab satetraxetan ([3]; 1000 nM, time (day): 6)","growth inhibition by drug plus 177Lu-lilotomab satetraxetan ([4]; 10 nM, time (day): 3)","growth inhibition by drug plus 177Lu-lilotomab satetraxetan ([4]; 10 nM, time (day): 4)","growth inhibition by drug plus 177Lu-lilotomab satetraxetan ([4]; 10 nM, time (day): 5)","growth inhibition by drug plus 177Lu-lilotomab satetraxetan ([4]; 10 nM, time (day): 6)","growth inhibition by drug plus 177Lu-lilotomab satetraxetan ([4]; 100 nM, time (day): 3)","growth inhibition by drug plus 177Lu-lilotomab satetraxetan ([4]; 100 nM, time (day): 4)","growth inhibition by drug plus 177Lu-lilotomab satetraxetan ([4]; 100 nM, time (day): 5)","growth inhibition by drug plus 177Lu-lilotomab satetraxetan ([4]; 100 nM, time (day): 6)"
NC(=O)Nc1cc(-c2cccc(F)c2)sc1C(=O)N[C@H]1CCCNC1,0.0534,0.00627,-0.197,-0.0587,0.942,0.955,0.959,0.962,0.0596,0.0145,-0.0537,-0.23,0.0812,0.0623,0.0116,-0.14,-0.0183,0.0423,0.122,0.155,0.964,0.971,0.974,0.978,0.318,0.362,0.396,0.43,0.139,0.161,0.178,0.185
C[C@@H]1CN(CC(=O)Nc2ccc3c(c2)Cc2cccc(-c4cc(=O)cc(N5CCOCC5)o4)c2S3)C[C@H](C)O1,0.00343,-0.0228,-0.128,-0.257,-0.073,-0.0366,-0.0776,-0.17,-0.0136,-0.0829,-0.153,-0.417,-0.282,-0.285,-0.284,-0.465,-0.0592,-0.0257,-0.0361,-0.0183,-0.0688,0.0229,0.0334,0.0421,0.275,0.441,0.452,0.479,0.232,0.357,0.37,0.373
COc1cccc2c1C(=O)c1c(O)c3c(c(O)c1C2=O)C[C@@](O)(C(=O)CO)C[C@@H]3O[C@H]1C[C@H](N)[C@H](O)[C@H](C)O1 [Doxorubicin (Adriamycin)],0.258,0.293,0.356,0.433,0.974,0.983,0.986,0.988,0.198,0.324,0.365,0.391,0.62,0.794,0.872,0.915,0.422,0.492,0.589,0.687,0.979,0.986,0.989,0.99,0.831,0.879,0.909,0.933,0.869,0.928,0.952,0.968
CC(C)n1nc(-c2ccc3oc(N)nc3c2)c2c(N)ncnc21,0.366,0.275,0.188,0.215,0.912,0.912,0.917,0.929,0.258,0.176,0.117,-0.0267,0.716,0.708,0.699,0.63,0.352,0.294,0.31,0.355,0.908,0.905,0.918,0.937,0.595,0.576,0.586,0.587,0.816,0.84,0.835,0.833
CN(C)Cc1ccc(-c2nc3cccc4c3n2CCNC4=O)cc1,0.121,0.0696,-0.0285,-0.000931,0.038,0.056,-0.00883,-0.203,-0.0131,0.0265,-0.0439,-0.223,-0.0162,0.0398,0.00266,-0.0877,0.00803,0.0491,0.0539,0.0786,0.0336,0.127,0.116,0.183,0.564,0.632,0.638,0.652,0.585,0.642,0.654,0.657
CN(CCOc1ccc(CC2SC(=O)NC2=O)cc1)c1ccccn1 (stereo not drawn) [Rosiglitazone (Avandia)],0.068,0.0368,-0.0298,-0.117,-0.0124,0.0197,-0.0667,-0.236,-0.0381,-0.0305,-0.0979,-0.42,-0.131,-0.086,-0.0959,-0.219,-0.0122,0.00577,0.0405,0.0655,-0.0752,0.0366,0.0101,0.078,0.409,0.548,0.564,0.587,0.382,0.504,0.532,0.523
C[C@]12CC[C@@H]3c4ccc(O)cc4C[C@@H](CCCCCCCCC[S+]([O-])CCCC(F)(F)C(F)(F)F)[C@H]3[C@@H]1CC[C@@H]2O (stereo partly drawn),0.0173,-0.00253,-0.129,-0.212,-0.176,-0.0393,-0.0718,-0.153,-0.00571,-0.0298,-0.0782,-0.352,-0.0427,-0.0179,-0.055,-0.154,-0.00503,0.0303,0.0351,0.137,-0.274,-0.0121,0.0312,0.0757,0.418,0.515,0.523,0.531,0.466,0.525,0.532,0.5
COc1cc(C(=O)NC(=S)Nc2cccc(NC(=O)c3ccccc3)c2)cc(OC)c1OC,0.147,0.139,0.0192,-0.0981,0.0988,0.139,0.108,0.0418,0.0482,0.0356,0.0061,-0.153,0.0949,0.0458,0.00408,-0.0801,0.0383,0.0678,0.111,0.148,-0.0454,0.0986,0.0849,0.125,0.491,0.568,0.58,0.595,0.562,0.589,0.588,0.568
O=C(O)CCCc1ccccc1 [4-Phenylbutyrate],0.0701,0.0509,0.00363,-0.192,0.0343,0.0446,-0.0113,-0.154,-0.0798,-0.0476,-0.148,-0.516,-0.401,-0.277,-0.308,-0.483,0.0355,0.105,0.141,0.163,0.0377,0.0642,0.124,0.195,0.43,0.538,0.547,0.56,0.419,0.5,0.507,0.511
O=c1oc2c(O)c(O)cc3c(=O)oc4c(O)c(O)cc1c4c23 [Ellagic acid],-0.0386,-0.0333,-0.0157,0.0286,-0.0768,-0.0331,-0.0763,-0.143,-0.12,-0.115,-0.166,-0.332,-0.107,-0.127,-0.152,-0.219,-0.0253,-0.00558,0.0162,0.137,-0.104,-0.00651,0.0116,0.067,0.371,0.481,0.517,0.531,0.323,0.399,0.402,0.388
CC1=C(/C=C/C(C)=C/C=C/C(C)=C/C(=O)Nc2ccc(O)cc2)C(C)(C)CCC1 [Fenretinide],0.0635,0.0202,-0.0163,-0.136,0.757,0.403,0.216,0.00716,-0.0432,-0.0451,-0.13,-0.456,-0.388,-0.302,-0.337,-0.461,0.0221,0.0894,0.138,0.148,0.704,0.374,0.313,0.295,0.515,0.573,0.583,0.583,0.435,0.504,0.521,0.541
NC(=O)c1ccc(-c2nc(-c3ccccn3)c(-c3ccc4c(c3)OCO4)[nH]2)cc1,0.107,0.0821,-0.071,-0.0929,0.0294,0.069,-0.0548,-0.0669,0.151,0.132,0.0924,-0.233,-0.221,-0.199,-0.195,-0.245,0.0841,0.129,0.164,0.198,0.0479,0.102,0.125,0.211,0.633,0.64,0.642,0.63,0.438,0.521,0.528,0.52
CN(c1ncccc1CNc1nc(Nc2ccc3c(c2)CC(=O)N3)ncc1C(F)(F)F)S(C)(=O)=O,0.161,0.0909,0.0358,-0.183,0.299,0.457,0.571,0.694,-0.0233,0.0431,-0.0513,-0.296,-0.0725,0.0108,0.00901,-0.0367,0.066,0.111,0.2,0.224,0.23,0.336,0.426,0.546,0.592,0.636,0.671,0.663,0.458,0.565,0.566,0.569
CC(C=CC(=O)NO)=CC(C)C(=O)c1ccc(N(C)C)cc1 (stereo not drawn) [Trichostatin A (TSA)],0.0657,0.0558,0.00424,-0.0676,0.98,0.983,0.983,0.983,0.0108,-0.0626,-0.0672,-0.162,0.651,0.317,0.223,0.132,0.0166,0.0461,0.0335,0.0848,0.981,0.983,0.984,0.984,0.467,0.537,0.547,0.561,0.854,0.798,0.783,0.763
COc1cc(Nc2c(C#N)cnc3cc(OCCCN4CCN(C)CC4)c(OC)cc23)c(Cl)cc1Cl [Bosutinib (SKI-606)],0.086,0.0525,-0.0862,-0.0345,0.264,0.239,0.19,0.239,-0.0137,-0.0501,-0.131,-0.404,-0.377,-0.355,-0.406,-0.598,0.0416,0.085,0.124,0.135,0.333,0.281,0.33,0.431,0.588,0.626,0.647,0.638,0.263,0.36,,
